The full data set covers some 7,900 targets. This sample favours those with a hit. About 0.6% of all pairs of compound and target were hits.

Chain of UniProt Q9UI09 (Q9UI09 whole entry, looked up): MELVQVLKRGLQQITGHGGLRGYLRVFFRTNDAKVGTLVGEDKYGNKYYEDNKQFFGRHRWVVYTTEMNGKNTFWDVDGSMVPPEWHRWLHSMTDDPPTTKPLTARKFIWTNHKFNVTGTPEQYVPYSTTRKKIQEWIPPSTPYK
Chain of UniProt P49116 (P49116 whole entry, looked up): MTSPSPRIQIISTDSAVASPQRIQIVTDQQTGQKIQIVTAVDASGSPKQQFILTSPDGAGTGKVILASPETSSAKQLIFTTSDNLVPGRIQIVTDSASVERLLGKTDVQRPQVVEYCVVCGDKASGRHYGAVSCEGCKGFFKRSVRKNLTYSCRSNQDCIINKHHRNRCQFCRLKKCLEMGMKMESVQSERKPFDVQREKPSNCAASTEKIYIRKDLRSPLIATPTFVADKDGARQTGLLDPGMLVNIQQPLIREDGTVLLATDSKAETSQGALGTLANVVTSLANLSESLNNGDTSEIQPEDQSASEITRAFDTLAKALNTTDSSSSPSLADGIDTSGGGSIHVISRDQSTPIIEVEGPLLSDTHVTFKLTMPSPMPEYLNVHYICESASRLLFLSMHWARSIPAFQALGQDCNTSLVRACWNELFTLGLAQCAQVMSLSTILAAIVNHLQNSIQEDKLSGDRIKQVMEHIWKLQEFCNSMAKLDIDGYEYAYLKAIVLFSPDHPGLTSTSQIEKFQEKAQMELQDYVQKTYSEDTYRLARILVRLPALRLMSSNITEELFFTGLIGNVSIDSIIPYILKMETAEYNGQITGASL
Chain of UniProt Q15021 (Q15021 whole entry, looked up): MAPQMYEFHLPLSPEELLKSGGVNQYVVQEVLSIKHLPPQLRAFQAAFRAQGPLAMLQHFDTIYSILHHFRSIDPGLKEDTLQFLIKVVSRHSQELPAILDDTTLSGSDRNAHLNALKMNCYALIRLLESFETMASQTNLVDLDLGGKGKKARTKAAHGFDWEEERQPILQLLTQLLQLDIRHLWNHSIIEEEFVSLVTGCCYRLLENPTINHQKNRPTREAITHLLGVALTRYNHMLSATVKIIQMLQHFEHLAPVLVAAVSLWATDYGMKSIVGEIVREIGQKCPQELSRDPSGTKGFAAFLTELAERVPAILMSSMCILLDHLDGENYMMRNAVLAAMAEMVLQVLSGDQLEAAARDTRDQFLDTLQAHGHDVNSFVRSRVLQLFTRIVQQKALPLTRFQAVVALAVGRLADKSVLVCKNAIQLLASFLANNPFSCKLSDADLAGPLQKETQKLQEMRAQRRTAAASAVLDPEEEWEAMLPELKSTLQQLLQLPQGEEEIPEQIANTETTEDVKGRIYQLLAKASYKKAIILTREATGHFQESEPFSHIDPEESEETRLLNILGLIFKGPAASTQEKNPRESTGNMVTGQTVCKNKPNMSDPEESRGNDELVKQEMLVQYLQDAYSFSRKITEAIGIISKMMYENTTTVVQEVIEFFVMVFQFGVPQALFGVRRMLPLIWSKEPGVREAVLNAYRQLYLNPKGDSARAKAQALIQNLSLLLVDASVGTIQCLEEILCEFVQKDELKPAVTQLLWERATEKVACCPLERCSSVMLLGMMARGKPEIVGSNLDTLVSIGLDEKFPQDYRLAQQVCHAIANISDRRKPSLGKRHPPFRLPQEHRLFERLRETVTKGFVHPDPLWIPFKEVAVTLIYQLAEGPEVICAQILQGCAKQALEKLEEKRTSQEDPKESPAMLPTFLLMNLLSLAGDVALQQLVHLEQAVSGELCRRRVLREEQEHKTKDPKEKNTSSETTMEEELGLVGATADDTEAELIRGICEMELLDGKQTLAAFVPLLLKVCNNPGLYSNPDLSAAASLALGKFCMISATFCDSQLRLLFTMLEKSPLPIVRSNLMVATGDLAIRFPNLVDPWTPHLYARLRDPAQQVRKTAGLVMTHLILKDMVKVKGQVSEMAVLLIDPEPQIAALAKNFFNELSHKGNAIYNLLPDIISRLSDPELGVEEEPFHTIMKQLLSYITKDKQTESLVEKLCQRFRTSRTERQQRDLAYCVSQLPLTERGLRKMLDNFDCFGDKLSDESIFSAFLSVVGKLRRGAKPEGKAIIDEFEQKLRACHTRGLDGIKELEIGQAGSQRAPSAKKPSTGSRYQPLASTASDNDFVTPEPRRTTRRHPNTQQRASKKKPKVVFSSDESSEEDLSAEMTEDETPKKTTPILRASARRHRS
Chain of UniProt P15531 (P15531 whole entry, looked up): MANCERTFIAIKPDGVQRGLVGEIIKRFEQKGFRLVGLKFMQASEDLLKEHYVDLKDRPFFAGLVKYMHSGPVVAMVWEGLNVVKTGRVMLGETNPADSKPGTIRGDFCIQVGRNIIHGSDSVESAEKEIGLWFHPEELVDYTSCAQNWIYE
Chain of UniProt Q9H8H0 (Q9H8H0 whole entry, looked up): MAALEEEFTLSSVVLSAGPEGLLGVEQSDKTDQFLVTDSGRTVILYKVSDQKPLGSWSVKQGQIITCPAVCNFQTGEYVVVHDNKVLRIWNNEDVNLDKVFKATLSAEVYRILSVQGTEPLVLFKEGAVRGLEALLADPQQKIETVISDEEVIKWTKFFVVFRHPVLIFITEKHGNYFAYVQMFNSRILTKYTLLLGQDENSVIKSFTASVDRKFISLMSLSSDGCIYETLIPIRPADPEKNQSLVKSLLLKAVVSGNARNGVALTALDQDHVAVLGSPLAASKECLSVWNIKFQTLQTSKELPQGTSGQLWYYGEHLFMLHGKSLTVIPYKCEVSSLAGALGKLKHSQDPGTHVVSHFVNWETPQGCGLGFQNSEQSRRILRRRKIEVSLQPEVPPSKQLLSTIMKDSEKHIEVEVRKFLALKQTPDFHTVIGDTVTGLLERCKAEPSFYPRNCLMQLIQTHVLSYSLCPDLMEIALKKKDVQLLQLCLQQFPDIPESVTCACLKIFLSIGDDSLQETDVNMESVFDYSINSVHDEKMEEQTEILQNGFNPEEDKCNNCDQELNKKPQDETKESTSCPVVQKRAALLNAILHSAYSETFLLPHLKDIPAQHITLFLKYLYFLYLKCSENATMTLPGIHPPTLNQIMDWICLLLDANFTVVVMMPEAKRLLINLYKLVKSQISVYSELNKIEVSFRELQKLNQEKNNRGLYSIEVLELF
Chain of UniProt Q9UBD5 (Q9UBD5 whole entry, looked up): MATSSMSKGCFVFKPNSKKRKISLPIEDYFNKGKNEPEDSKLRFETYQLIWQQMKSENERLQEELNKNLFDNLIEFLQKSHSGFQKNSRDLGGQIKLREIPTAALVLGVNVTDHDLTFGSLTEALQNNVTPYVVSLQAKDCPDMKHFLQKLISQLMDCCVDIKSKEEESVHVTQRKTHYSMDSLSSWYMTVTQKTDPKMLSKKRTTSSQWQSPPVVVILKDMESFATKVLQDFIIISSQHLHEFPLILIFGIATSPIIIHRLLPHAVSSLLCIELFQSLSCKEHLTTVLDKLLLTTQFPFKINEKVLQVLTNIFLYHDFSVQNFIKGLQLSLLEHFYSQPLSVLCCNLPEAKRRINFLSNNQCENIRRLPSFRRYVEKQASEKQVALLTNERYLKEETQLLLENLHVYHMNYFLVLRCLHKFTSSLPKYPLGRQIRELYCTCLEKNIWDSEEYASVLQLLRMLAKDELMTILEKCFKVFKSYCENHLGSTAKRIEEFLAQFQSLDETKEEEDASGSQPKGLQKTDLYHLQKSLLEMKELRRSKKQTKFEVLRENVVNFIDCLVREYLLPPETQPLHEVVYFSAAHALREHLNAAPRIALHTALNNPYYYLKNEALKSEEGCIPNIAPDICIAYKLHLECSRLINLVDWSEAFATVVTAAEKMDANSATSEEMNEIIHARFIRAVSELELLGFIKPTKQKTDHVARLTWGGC
Chain of UniProt O14950 (O14950 whole entry, looked up): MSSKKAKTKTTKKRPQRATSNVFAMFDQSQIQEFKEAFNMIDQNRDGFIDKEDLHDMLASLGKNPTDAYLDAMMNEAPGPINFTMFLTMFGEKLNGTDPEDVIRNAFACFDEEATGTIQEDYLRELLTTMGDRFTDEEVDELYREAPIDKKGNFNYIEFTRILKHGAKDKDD
Chain of UniProt P15559 (P15559 whole entry, looked up): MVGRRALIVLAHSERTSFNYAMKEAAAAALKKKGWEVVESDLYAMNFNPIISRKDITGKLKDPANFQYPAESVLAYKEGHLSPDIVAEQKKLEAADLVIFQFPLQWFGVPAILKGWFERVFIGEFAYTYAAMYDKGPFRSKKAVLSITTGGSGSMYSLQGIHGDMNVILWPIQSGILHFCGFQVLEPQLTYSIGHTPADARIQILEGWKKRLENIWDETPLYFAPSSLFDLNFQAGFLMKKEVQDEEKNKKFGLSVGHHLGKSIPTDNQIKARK
Chain of UniProt P22059 (P22059 whole entry, looked up): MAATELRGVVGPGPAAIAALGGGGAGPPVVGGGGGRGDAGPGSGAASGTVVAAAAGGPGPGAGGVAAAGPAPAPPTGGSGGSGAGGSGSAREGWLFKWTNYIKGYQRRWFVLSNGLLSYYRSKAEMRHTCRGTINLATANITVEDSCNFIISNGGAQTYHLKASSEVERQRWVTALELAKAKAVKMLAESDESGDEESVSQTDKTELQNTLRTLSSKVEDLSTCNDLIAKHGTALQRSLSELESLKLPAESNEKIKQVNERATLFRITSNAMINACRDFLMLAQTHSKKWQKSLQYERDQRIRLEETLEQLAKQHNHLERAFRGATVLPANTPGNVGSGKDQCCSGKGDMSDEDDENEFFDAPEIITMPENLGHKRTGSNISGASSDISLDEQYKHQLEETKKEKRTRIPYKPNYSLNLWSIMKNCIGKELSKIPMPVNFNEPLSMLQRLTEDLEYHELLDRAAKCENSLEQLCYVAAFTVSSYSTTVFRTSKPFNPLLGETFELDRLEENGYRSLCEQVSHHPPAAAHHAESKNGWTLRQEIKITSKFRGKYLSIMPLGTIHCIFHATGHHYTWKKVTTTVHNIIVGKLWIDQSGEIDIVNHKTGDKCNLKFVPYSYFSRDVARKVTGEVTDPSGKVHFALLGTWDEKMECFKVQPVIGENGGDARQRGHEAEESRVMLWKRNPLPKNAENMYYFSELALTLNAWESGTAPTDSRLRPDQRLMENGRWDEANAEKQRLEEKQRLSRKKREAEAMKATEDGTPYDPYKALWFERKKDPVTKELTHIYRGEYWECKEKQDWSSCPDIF

Compound in the first experiment: Cc1cccc(CC(=O)N2CCc3c2ccc(-c2cn(C)c4ncnc(N)c24)c3F)n1
In words: log2 fold change, soluble protein after heating vs DMSO (PISA); higher = thermal stabilisation; K562 cells, 10 uM, 30 min; active = over 0.2 and 3.5 SD of the protein, either way, in both replicates (recomputed). The essentials:
(§1)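 K562 cells at 2×10^6 cells/mL were exposed to 10 μM compound for 30 min, then aliquots were heated for 3 min across 48°C-58°C, pooled, and extracted in PBS containing 0.5% NP-40 at 4°C. The supernatant after 21,000xg for 90 min was taken as soluble protein and measured by TMTpro 16plex LC-MS/MS with channel sums equalised. Thermal stability is reported relative to control samples, with values from duplicates. Fold changes are given on a log2 scale.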
As to NFATC2 (UniProt Q13469), the log2 fold change was 0.066 (inactive).

As to MRPS18B (UniProt Q9Y676), the log2 fold change is 0.055 (inactive).

As for PACS1 (UniProt Q6VY07), the log2 fold change is 0.02 (inactive).

As to NUP205 (UniProt Q92621), the log2 fold change is 0 (inactive).

For the target NA, A0A0B4J2A0, the log2 fold change is 0.024 (inactive).

OSBP (UniProt P22059): the log2 fold change is 0.005 (inactive).

As for MKNK1 (UniProt Q9BUB5), the log2 fold change was 0.057 (inactive).

Consider NMNAT1 (UniProt Q9HAN9), for which the log2 fold change was -0.034 (inactive).

For MRPS25 (UniProt P82663), the log2 fold change is 0.158 (inactive).

As to NME1 isoform 2 (UniProt P15531), the log2 fold change is -0.175 (inactive).

As to MRPL47 (UniProt Q9HD33), the log2 fold change is -0.263 (inactive).

Regarding NDUFA12 (UniProt Q9UI09), the log2 fold change is 0.089 (inactive).

As for MOV10 (UniProt Q9HCE1), the log2 fold change is 0 (inactive).

Turning to MTHFD1, A0A384N5Y3, the log2 fold change was -0.055 (inactive).

As to MRPS5 (UniProt P82675), the log2 fold change was 0.159 (inactive).

Take NFATC2IP (UniProt Q8NCF5): the log2 fold change is -0.029 (inactive).

Take NOL11 (UniProt Q9H8H0): the log2 fold change was 0.017 (inactive).

As to NDUFA6 (UniProt P56556), the log2 fold change was 0.301 (inactive).

With OSBPL8 (UniProt Q9BZF1), the log2 fold change was 0.049 (inactive).

With NOSIP (UniProt Q9Y314), the log2 fold change is 0.066 (inactive).

As for NR2C2 isoform 2 (UniProt P49116), the log2 fold change is 0.027 (inactive).

In the case of NDUFB8 (UniProt O95169), the log2 fold change was -0.002 (inactive).

On to NQO1 (UniProt P15559), for which the log2 fold change was 0.365 (active).

In the case of MSH2 (UniProt P43246), the log2 fold change is 0.04 (inactive).

Regarding MT-ATP6 (UniProt P00846), the log2 fold change is 0.086 (inactive).

In the case of MRPS2 (UniProt Q9Y399), the log2 fold change was 0.175 (inactive).

On to NOB1 (UniProt Q9ULX3), for which the log2 fold change is 0.093 (inactive).

For MPP1 (UniProt Q00013), the log2 fold change was 0.035 (inactive).

As for NUCKS1 (UniProt Q9H1E3), the log2 fold change is -0.128 (inactive).

As for ORC3 isoform 2 (UniProt Q9UBD5), the log2 fold change was 0.099 (inactive).

Take NOLC1 isoform 2 (UniProt Q14978): the log2 fold change is -0.031 (inactive).

As for NEDD4 isoform 4 (UniProt P46934), the log2 fold change is 0.054 (inactive).

MRPS22 (UniProt P82650): the log2 fold change is 0.137 (inactive).

Turning to MSTO1 (UniProt Q9BUK6), the log2 fold change was 0.028 (inactive).

NCAPD2 (UniProt Q15021): the log2 fold change was 0.045 (inactive).

MYL12B (UniProt O14950): the log2 fold change was 0.042 (inactive).

As for NEU1 (UniProt Q99519), the log2 fold change is 0.171 (inactive).

Turning to NA, A0A096LPI6, the log2 fold change is -0.043 (inactive).

Turning to MRPS33 (UniProt Q9Y291), the log2 fold change was 0.125 (inactive).

Compound in another experiment: Cc1cn(-c2cc(NC(=O)c3ccc(C)c(Nc4nccc(-c5cccnc5)n4)c3)cc(C(F)(F)F)c2)cn1 [nilotinib]
Described as above. The essentials: as §1
As for NFATC2 (UniProt Q13469), the log2 fold change is -0.135 (inactive).

With MRPS18B (UniProt Q9Y676), the log2 fold change was -0.154 (inactive).

With PACS1 (UniProt Q6VY07), the log2 fold change is 0.051 (inactive).

In the case of NUP205 (UniProt Q92621), the log2 fold change was -0.042 (inactive).

Regarding NA, A0A0B4J2A0, the log2 fold change is 0.035 (inactive).

In the case of OSBP (UniProt P22059), the log2 fold change is 0.123 (inactive).

Take MKNK1 (UniProt Q9BUB5): the log2 fold change was 0 (inactive).

Regarding NMNAT1 (UniProt Q9HAN9), the log2 fold change was -0.073 (inactive).

As for MRPS25 (UniProt P82663), the log2 fold change was -0.144 (inactive).

For NME1 isoform 2 (UniProt P15531), the log2 fold change was -0.115 (inactive).

In the case of MRPL47 (UniProt Q9HD33), the log2 fold change was -0.124 (inactive).

For the target NDUFA12 (UniProt Q9UI09), the log2 fold change is -0.158 (inactive).

Turning to MOV10 (UniProt Q9HCE1), the log2 fold change is 0.035 (inactive).

As for MTHFD1, A0A384N5Y3, the log2 fold change was 0.239 (inactive).

For the target MRPS5 (UniProt P82675), the log2 fold change is -0.287 (inactive).

In the case of NFATC2IP (UniProt Q8NCF5), the log2 fold change was 0.001 (inactive).

With NOL11 (UniProt Q9H8H0), the log2 fold change is -0.016 (inactive).

As for NDUFA6 (UniProt P56556), the log2 fold change is -0.151 (inactive).

OSBPL8 (UniProt Q9BZF1): the log2 fold change was 0.295 (inactive).

In the case of NOSIP (UniProt Q9Y314), the log2 fold change is -0.11 (inactive).

Consider NR2C2 isoform 2 (UniProt P49116), for which the log2 fold change is -0.033 (inactive).

For NDUFB8 (UniProt O95169), the log2 fold change is 0.015 (inactive).

On to NQO1 (UniProt P15559), for which the log2 fold change was -0.001 (inactive).

With MSH2 (UniProt P43246), the log2 fold change was -0.003 (inactive).

Consider MT-ATP6 (UniProt P00846), for which the log2 fold change is 0.006 (inactive).

As to MRPS2 (UniProt Q9Y399), the log2 fold change is -0.119 (inactive).

In the case of NOB1 (UniProt Q9ULX3), the log2 fold change was -0.044 (inactive).

For MPP1 (UniProt Q00013), the log2 fold change is 0.073 (inactive).

Consider NUCKS1 (UniProt Q9H1E3), for which the log2 fold change was -0.028 (inactive).

Take ORC3 isoform 2 (UniProt Q9UBD5): the log2 fold change is -0.262 (inactive).

Turning to NOLC1 isoform 2 (UniProt Q14978), the log2 fold change was 0.1 (inactive).

NEDD4 isoform 4 (UniProt P46934): the log2 fold change was -0.047 (inactive).

Regarding MRPS22 (UniProt P82650), the log2 fold change was -0.21 (inactive).

Take MSTO1 (UniProt Q9BUK6): the log2 fold change was -0.057 (inactive).

Take NCAPD2 (UniProt Q15021): the log2 fold change is -0.078 (inactive).

Regarding MYL12B (UniProt O14950), the log2 fold change was 0.031 (inactive).

In the case of NEU1 (UniProt Q99519), the log2 fold change was -0.051 (inactive).

For NA, A0A096LPI6, the log2 fold change is 0 (inactive).

For the target MRPS33 (UniProt Q9Y291), the log2 fold change was -0.129 (inactive).

(Values after the supplement of paper PMC10849652.)
